PubChem BioAssay (NCI)
About 83,000 compounds went through this panel and 20% of them were active in at least one assay; those are over-represented in the sample as a whole.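 Method: cells in 96-well plates; compound added at one concentration; 48 h incubation; percent growth measured; values under 10 scored active.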 Unmarked numbers belong to inactive results. Calls of active or inactive are those of the source.

test system: SW-620 colon; experiment: NCI-60 one-dose screen, 48 h (100 = growth as untreated, 0 = no growth, -100 = all killed); conditions: 10 µM unless noted

**Q.** For N#C/C(=C\c1ccc(-c2ccc(Br)cc2)o1)c1nc(-c2cccs2)cs1, which growth is on record?
**A.** 99.8%

**Q.** For Cc1cc(C=O)c(C)c2c1[nH]c1ccccc12, which growth is on record?
**A.** 101%

**Q.** Which growth does the source give for CCCCC[C@H]1C/C=C2/C(=O)C=C[C@@H]2C/C=C\CCCC(=O)O[C@@H](CCCCC)C/C=C2/C(=O)C=C[C@@H]2C/C=C\CCCC(=O)O1 here?
**A.** -54.1% (active)

**Q.** How did the growth turn out when Cn1nc(-c2ccccc2)c2c(-c3ccccc3)onc2c1=O was run?
**A.** 28.9%

**Q.** For CCN1CCN(C(=O)[C@]23CCC(C)(C)C[C@@H]2C2=CC[C@@H]4[C@@]5(C)C/C(=C/c6cccnc6)C(=O)C(C)(C)[C@@H]5CC[C@@]4(C)[C@]2(C)CC3)CC1, which growth is on record?
**A.** 27.6%

**Q.** With COc1ccc2c(c1)c(-c1nc(-c3cn(C)c4ncccc34)cs1)cn2CCN as the compound, how does the growth read?
**A.** 62.3%

**Q.** For Cc1oc(-c2ccccc2Cl)cc1C(=O)Nc1ccc(S(N)(=O)=O)cc1, which growth is on record?
**A.** 108%

**Q.** Which growth does the source give for Cn1c(/C(C#N)=C/c2ccc3ccccc3c2)cc2ccccc21 here?
**A.** 26.4%

**Q.** How did the growth turn out when CCSc1ncnc2c1ncn2C1OC(CO)C(O)C1O (stereo not drawn) was run?
**A.** 28.4%

**Q.** How did the growth turn out when CCCCN1CCCCn2c1nc1c2c(=O)n(C)c(=O)n1C was run?
**A.** 102%

**Q.** For CC(C)(C)c1cc(-n2c(-c3ccc(Cl)cc3)nc3cc(C(=O)Nc4ccc(Cl)cc4)ccc32)n[nH]1, which growth is on record?
**A.** 55.9%

**Q.** For NC(=O)NCC1CCCCC1, which growth is on record?
**A.** 108%

**Q.** CC(=O)N1N=C(c2ccc(C)cc2)CC1c1ccc(Oc2ccc(Br)cc2)cc1 (stereo not drawn) was tested. Which growth did it give?
**A.** 86.7%

**Q.** O=C(/C=C/c1cccc2ccccc12)Nc1ncc(Cc2ccccc2)s1 was tested. Which growth did it give?
**A.** 13.7%

**Q.** COc1ccc2c(c1)C(Br)=C(CCO)C2c1ccccc1 (stereo not drawn) was tested. Which growth did it give?
**A.** 73.2%

**Q.** C=C1C(=O)O[C@H]2[C@H]1CC/C(Cn1cc(-c3ccc(F)cc3)nn1)=C\CC[C@@]1(C)O[C@@H]21 was tested. Which growth did it give?
**A.** -40.6% (active)

**Q.** With OCC1OC(n2cnc3c(Cl)ncnc32)CC1O (stereo not drawn) as the compound, how does the growth read?
**A.** 98.7%

**Q.** Which growth does the source give for Cn1cc(-c2csc(-c3cn(CCN)c4ccccc34)n2)c2cccnc21 here?
**A.** 44.2%

**Q.** Which growth does the source give for COc1cc(/C=C2\C(=O)N(CC(O)COc3cc(O)c4c(=O)cc(-c5ccccc5)oc4c3)c3ccccc32)cc(OC)c1O (stereo not drawn) here?
**A.** 89.9%

**Q.** How did the growth turn out when C=C(C)[C@@H]1CC[C@]2(C(=O)O)CC[C@]3(C)[C@H](CC[C@@H]4[C@@]5(C)C/C(=C/c6ccc(OC)cc6)C(=O)C(C)(C)[C@@H]5CC[C@]43C)[C@@H]12 was run?
**A.** 21.9%

**Q.** How did the growth turn out when O=C1c2cccc3cccc(c23)C(=O)N1CC#Cc1ccc2c3c(cccc13)C(=O)N(CCO)C2=O was run?
**A.** 92.2%

**Q.** Which growth does the source give for CN1CCN(CCOc2ccc(-c3cnc4c(-c5ccccc5F)cnn4c3)cc2)CC1 here?
**A.** -73.8% (active)

**Q.** How did the growth turn out when CCN(CC)CCCCCCNc1ccnc2cc(Cl)ccc12 was run?
**A.** 83.3%

**Q.** For C/C(Cc1ccc(Cl)cc1)=C(/c1ccc(Cl)cc1)c1ccc(OCCN2CCCC2)cc1, which growth is on record?
**A.** 58.6%

**Q.** How did the growth turn out when Cc1ccc(N(CC(=O)Nc2ccc(S(=O)(=O)N3CCC(N4CCCC4)CC3)cc2)S(=O)(=O)c2ccc(Cl)cc2)cc1 was run?
**A.** -46.8% (active)

**Q.** With Cn1cc(-c2csc(-c3c[nH]c4ccccc34)n2)c2cccnc21 as the compound, how does the growth read?
**A.** 29.6%

**Q.** How did the growth turn out when C(=C\c1c[nH]c2ccccc12)/c1ccc2ccccc2n1 was run?
**A.** 107%

**Q.** Which growth does the source give for COc1cccc(-c2nn(-c3ccccc3)cc2-c2ccnc(NCCCNS(=O)(=O)c3ccc(Cl)cc3)c2)c1 here?
**A.** 62.6%

**Q.** With Cc1ccncc1C(=O)O as the compound, how does the growth read?
**A.** 97.3%

**Q.** Cc1cccc(C)c1NC(=O)CSC(=S)N1CCN(CCOCCO)CC1 was tested. Which growth did it give?
**A.** 104%

**Q.** Which growth does the source give for Cc1cc(Cl)nc(N(CCNc2ccnc3cc(Cl)ccc23)Cc2ccco2)n1 here?
**A.** 28%

**Q.** Which growth does the source give for COC(=O)[C@]12CC[C@@H](C)[C@H](C)[C@@H]1C1=CC[C@@H]3[C@@]4(C)C[C@@H](O)[C@H](O)[C@@](C)(CO)C4=CC[C@@]3(C)[C@]1(C)CC2 here?
**A.** -55.5% (active)

**Q.** Which growth does the source give for Fc1ccc2nc(-c3cc(-c4ccc5c(c4)OCO5)n[nH]3)[nH]c2c1 here?
**A.** 37.2%

**Q.** How did the growth turn out when COc1cc2[nH]c(C(=O)c3cc(OC)c(OC)c(OC)c3)c(N)c2cc1C#CCO was run?
**A.** 16.9%

**Q.** How did the growth turn out when COc1ccc(-c2cc(-c3cccs3)n(N=O)c(=O)c2C#N)cc1 was run?
**A.** 112%

**Q.** How did the growth turn out when Cc1ccc(Sc2sc(-c3ccccc3)nc2[P+](c2ccccc2)(c2ccccc2)c2ccccc2)cc1 was run?
**A.** 8.24% (active)

**Q.** Which growth does the source give for NS(=O)(=O)c1ccc(CCNC(=O)/C=C/c2ccc(Cl)cc2)cc1 here?
**A.** 102%

**Q.** Which growth does the source give for Cc1cc2nc3c4cc(Cl)ccc4n(CCN(C)C)c3nc2cc1C here?
**A.** -21.9% (active)

**Q.** Which growth does the source give for Cc1ccc(S(=O)(=O)Nc2ccc(-c3cc(-c4cccc(F)c4)c(C#N)c(N)n3)cc2)cc1 here?
**A.** -31.7% (active)

test system: MCF7 breast; experiment: as above; conditions: 10 µM unless noted

**Q.** For N#C/C(=C\c1ccc(-c2ccc(Br)cc2)o1)c1nc(-c2cccs2)cs1, which growth is on record?
**A.** 28.9%

**Q.** Which growth does the source give for Cc1cc(C=O)c(C)c2c1[nH]c1ccccc12 here?
**A.** 85.4%

**Q.** With CCCCC[C@H]1C/C=C2/C(=O)C=C[C@@H]2C/C=C\CCCC(=O)O[C@@H](CCCCC)C/C=C2/C(=O)C=C[C@@H]2C/C=C\CCCC(=O)O1 as the compound, how does the growth read?
**A.** -70.9% (active)

**Q.** For Cn1nc(-c2ccccc2)c2c(-c3ccccc3)onc2c1=O, which growth is on record?
**A.** 23.6%

**Q.** How did the growth turn out when CCN1CCN(C(=O)[C@]23CCC(C)(C)C[C@@H]2C2=CC[C@@H]4[C@@]5(C)C/C(=C/c6cccnc6)C(=O)C(C)(C)[C@@H]5CC[C@@]4(C)[C@]2(C)CC3)CC1 was run?
**A.** 5.68% (active)

**Q.** For COc1ccc2c(c1)c(-c1nc(-c3cn(C)c4ncccc34)cs1)cn2CCN, which growth is on record?
**A.** 16.6%

**Q.** Which growth does the source give for Cc1oc(-c2ccccc2Cl)cc1C(=O)Nc1ccc(S(N)(=O)=O)cc1 here?
**A.** 92.7%

**Q.** How did the growth turn out when Cn1c(/C(C#N)=C/c2ccc3ccccc3c2)cc2ccccc21 was run?
**A.** 14.1%

**Q.** For CCSc1ncnc2c1ncn2C1OC(CO)C(O)C1O (stereo not drawn), which growth is on record?
**A.** 19.2%

**Q.** Which growth does the source give for CCCCN1CCCCn2c1nc1c2c(=O)n(C)c(=O)n1C here?
**A.** 103%

**Q.** CC(C)(C)c1cc(-n2c(-c3ccc(Cl)cc3)nc3cc(C(=O)Nc4ccc(Cl)cc4)ccc32)n[nH]1 was tested. Which growth did it give?
**A.** 38.5%

**Q.** How did the growth turn out when NC(=O)NCC1CCCCC1 was run?
**A.** 90.6%

**Q.** Which growth does the source give for CC(=O)N1N=C(c2ccc(C)cc2)CC1c1ccc(Oc2ccc(Br)cc2)cc1 (stereo not drawn) here?
**A.** 81.8%

**Q.** How did the growth turn out when O=C(/C=C/c1cccc2ccccc12)Nc1ncc(Cc2ccccc2)s1 was run?
**A.** 10.8%

**Q.** For COc1ccc2c(c1)C(Br)=C(CCO)C2c1ccccc1 (stereo not drawn), which growth is on record?
**A.** 58.8%

**Q.** With C=C1C(=O)O[C@H]2[C@H]1CC/C(Cn1cc(-c3ccc(F)cc3)nn1)=C\CC[C@@]1(C)O[C@@H]21 as the compound, how does the growth read?
**A.** -55.6% (active)

**Q.** With OCC1OC(n2cnc3c(Cl)ncnc32)CC1O (stereo not drawn) as the compound, how does the growth read?
**A.** 95.2%

**Q.** How did the growth turn out when Cn1cc(-c2csc(-c3cn(CCN)c4ccccc34)n2)c2cccnc21 was run?
**A.** 16.7%

**Q.** COc1cc(/C=C2\C(=O)N(CC(O)COc3cc(O)c4c(=O)cc(-c5ccccc5)oc4c3)c3ccccc32)cc(OC)c1O (stereo not drawn) was tested. Which growth did it give?
**A.** 32.8%

**Q.** Which growth does the source give for C=C(C)[C@@H]1CC[C@]2(C(=O)O)CC[C@]3(C)[C@H](CC[C@@H]4[C@@]5(C)C/C(=C/c6ccc(OC)cc6)C(=O)C(C)(C)[C@@H]5CC[C@]43C)[C@@H]12 here?
**A.** 5.66% (active)

**Q.** O=C1c2cccc3cccc(c23)C(=O)N1CC#Cc1ccc2c3c(cccc13)C(=O)N(CCO)C2=O was tested. Which growth did it give?
**A.** 106%

**Q.** CN1CCN(CCOc2ccc(-c3cnc4c(-c5ccccc5F)cnn4c3)cc2)CC1 was tested. Which growth did it give?
**A.** 19.2%

**Q.** CCN(CC)CCCCCCNc1ccnc2cc(Cl)ccc12 was tested. Which growth did it give?
**A.** 82.7%

**Q.** For C/C(Cc1ccc(Cl)cc1)=C(/c1ccc(Cl)cc1)c1ccc(OCCN2CCCC2)cc1, which growth is on record?
**A.** 31%

**Q.** Cc1ccc(N(CC(=O)Nc2ccc(S(=O)(=O)N3CCC(N4CCCC4)CC3)cc2)S(=O)(=O)c2ccc(Cl)cc2)cc1 was tested. Which growth did it give?
**A.** 14.2%

**Q.** How did the growth turn out when Cn1cc(-c2csc(-c3c[nH]c4ccccc34)n2)c2cccnc21 was run?
**A.** 13.6%

**Q.** How did the growth turn out when C(=C\c1c[nH]c2ccccc12)/c1ccc2ccccc2n1 was run?
**A.** 63.7%

**Q.** For COc1cccc(-c2nn(-c3ccccc3)cc2-c2ccnc(NCCCNS(=O)(=O)c3ccc(Cl)cc3)c2)c1, which growth is on record?
**A.** 24.3%

**Q.** With Cc1ccncc1C(=O)O as the compound, how does the growth read?
**A.** 101%

**Q.** Cc1cccc(C)c1NC(=O)CSC(=S)N1CCN(CCOCCO)CC1 was tested. Which growth did it give?
**A.** 98.1%

**Q.** How did the growth turn out when Cc1cc(Cl)nc(N(CCNc2ccnc3cc(Cl)ccc23)Cc2ccco2)n1 was run?
**A.** 22.7%

**Q.** Which growth does the source give for COC(=O)[C@]12CC[C@@H](C)[C@H](C)[C@@H]1C1=CC[C@@H]3[C@@]4(C)C[C@@H](O)[C@H](O)[C@@](C)(CO)C4=CC[C@@]3(C)[C@]1(C)CC2 here?
**A.** -37.1% (active)

**Q.** With Fc1ccc2nc(-c3cc(-c4ccc5c(c4)OCO5)n[nH]3)[nH]c2c1 as the compound, how does the growth read?
**A.** 59.3%

**Q.** With COc1cc2[nH]c(C(=O)c3cc(OC)c(OC)c(OC)c3)c(N)c2cc1C#CCO as the compound, how does the growth read?
**A.** 10.1%

**Q.** How did the growth turn out when COc1ccc(-c2cc(-c3cccs3)n(N=O)c(=O)c2C#N)cc1 was run?
**A.** 95.8%

**Q.** Cc1ccc(Sc2sc(-c3ccccc3)nc2[P+](c2ccccc2)(c2ccccc2)c2ccccc2)cc1 was tested. Which growth did it give?
**A.** -4.53% (active)

**Q.** With NS(=O)(=O)c1ccc(CCNC(=O)/C=C/c2ccc(Cl)cc2)cc1 as the compound, how does the growth read?
**A.** 92.5%

**Q.** With Cc1cc2nc3c4cc(Cl)ccc4n(CCN(C)C)c3nc2cc1C as the compound, how does the growth read?
**A.** -37.9% (active)

**Q.** For Cc1ccc(S(=O)(=O)Nc2ccc(-c3cc(-c4cccc(F)c4)c(C#N)c(N)n3)cc2)cc1, which growth is on record?
**A.** 11.3%
